# Active and inactive are the calls of the source. Cut-off read from the data, not from the text of the source: active = inhibition above about 33%; inactive = the rest.
# Test: VP16 transactivation reporter inhibitors, counter-screen for LRH-1 inverse agonist project, cell-based, luminescence, high throughput (AID 651615)
# Details: Gal4-VP16 luciferase reporter cells, at 3.6 µM, stronger effect = higher value
row,Structure (SMILES),inhibition
1,C[C@@H]1CN([C@@H](C)CO)S(=O)(=O)c2ccc(-c3ccc(C#N)cc3)cc2O[C@@H]1CN(C)Cc1ccccn1,-14.3% (inactive)
2,O=C(NC1CCC(CC2CCC(NC(=O)C(Cl)Cl)CC2)CC1)C(Cl)Cl (centres undefined),-2.2% (inactive)
3,Cc1no[n+]([O-])c1COc1ccc(/C=N/n2nnnc2N)cc1,0.06% (inactive)
4,COc1ccc(C2=CC(=O)OC3(CCCC3)O2)cc1,-0.06% (inactive)
5,O=C(CCl)NCCCN(C(=O)C(Cl)Cl)c1ccc([N+](=O)[O-])cc1,-8.07% (inactive)
6,Cc1ccc(-c2cc(NC=O)c3ncc(-c4cnn(C)c4)n3c2)cc1,-13.8% (inactive)
7,CCOc1ccc(NC(=O)COC(=O)c2ncc(Cl)c(Cl)c2Cl)cc1,-18.7% (inactive)
8,Cc1cccc(OCC(=O)Nc2ccncc2)c1C,36.1% (active)
9,O=c1c2ccc(Cl)cc2nc(-c2cccc(C(F)(F)F)c2)n1O,46.2% (active)

# Source: PubChem BioAssay
